Experimental data as given in ChEMBL document CHEMBL4513146, “CO-ADD screening of Karazin Kharkiv National University (Ukraine) compounds”.
Potency and affinity values are given separately.

Tested on: Klebsiella pneumoniae
Details: Concentration 32 ug.mL-1;; ASSAY_TEST Inhibition of Bacterial Growth; detection method Absorption (OD600); MEDIA CAMHB; plate type 384well; NBS; CORNING #3640; time 18 hr

Row | SMILES | Inhibition [%]
1 | O=C(Cn1nc2ccc(-c3ccc(Cl)cc3)nn2c1=O)NC1CCCC1 | 16.69
2 | CC(C)Cc1ccc(S(=O)(=O)Nc2ccc3nncn3n2)cc1 | 8.3
3 | Cc1[nH]c2ccccc2c1C(=O)CSc1nnc2c(=O)n(-c3ccc(Br)cc3)ccn12 | 4.84
4 | O=S(=O)(c1ccc2nncn2c1)N(Cc1cc(F)cc(F)c1)c1cc(F)cc(F)c1 | -2.94
5 | O=c1c2sccc2n2c(=O)n(Cc3ccccc3F)nc2n1Cc1cccs1 | -1.85
6 | COc1cc(-c2nnc3c(=O)n(Cc4ccc(Cl)cc4)ccn23)cc(OC)c1OC | 11.02
7 | COc1cccc(Sc2nc3ccccc3n3c(=O)n(CC(=O)Nc4cccc(F)c4)nc23)c1 | 12.26
8 | Cc1c(Cl)cccc1-n1ccn2c(=O)n(Cc3cccc(F)c3)nc2c1=O | 6.93
9 | Cn1c(=O)c2ccc(C(=O)NC3CCCC3)cc2n2c(SCc3c(F)cccc3Cl)nnc12 | 14.92
10 | COc1ccccc1NC(=O)Cn1nc2c3cc(-c4ccc(Cl)cc4)nn3ccn2c1=O | 7.17
11 | Cc1cc2nn(CC(=O)Nc3ccccc3C)c(=O)n2c(Nc2ccc(F)c(C)c2)n1 | 13.6
12 | O=c1n(Cc2nc(-c3ccc(Cl)cc3)no2)nc2ccc(-c3ccccc3)nn12 | 13.55
13 | NC(=O)Cn1nc2n(CCC(=O)NC3CCCCC3)c(=O)c3ccccc3n2c1=O | 14.53
14 | Cc1ccc(-c2ccc3nn(CC(=O)Nc4ccccc4)c(=O)n3n2)cc1C | 3.8
15 | COc1ccc(NC(=O)Cn2nc3c(SC4CCCCC4)nccn3c2=O)cc1 | 11.17
